# The supplement of paper PMC3334620
# The full ranking holds about 33,000 sequences; the median of “E-score (-0.5 to 0.5)” is about -0.016, and the highest 2% start at about 0.3. The entries come from a sample that favours the highest values as a whole.
# Target: T1, Yer184c (UniProt P39961)
# T1 sequence: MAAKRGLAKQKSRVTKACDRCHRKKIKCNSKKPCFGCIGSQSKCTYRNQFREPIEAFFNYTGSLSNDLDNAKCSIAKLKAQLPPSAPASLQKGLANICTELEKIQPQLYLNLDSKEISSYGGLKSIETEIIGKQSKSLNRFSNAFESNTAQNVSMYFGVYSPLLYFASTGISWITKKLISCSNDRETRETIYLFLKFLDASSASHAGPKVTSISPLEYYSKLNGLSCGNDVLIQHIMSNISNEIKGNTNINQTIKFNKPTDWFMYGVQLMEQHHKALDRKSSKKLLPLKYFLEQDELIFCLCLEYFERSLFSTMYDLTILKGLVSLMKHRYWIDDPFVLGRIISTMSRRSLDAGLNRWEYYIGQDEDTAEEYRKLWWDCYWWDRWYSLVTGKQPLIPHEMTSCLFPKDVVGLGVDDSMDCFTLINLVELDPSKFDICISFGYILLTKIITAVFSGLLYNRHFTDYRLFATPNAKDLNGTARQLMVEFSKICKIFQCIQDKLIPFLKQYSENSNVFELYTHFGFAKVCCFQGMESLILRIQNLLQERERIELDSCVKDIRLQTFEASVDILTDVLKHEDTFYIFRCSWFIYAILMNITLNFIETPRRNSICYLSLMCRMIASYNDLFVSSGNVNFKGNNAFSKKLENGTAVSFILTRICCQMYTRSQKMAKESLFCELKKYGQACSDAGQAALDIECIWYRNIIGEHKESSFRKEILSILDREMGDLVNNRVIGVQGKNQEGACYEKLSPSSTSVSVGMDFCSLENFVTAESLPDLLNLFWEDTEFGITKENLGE
# Experiment: PBM E-score (8-mer binding enrichment) (E-score (-0.5 to 0.5)); higher = stronger / more preferred TF binding
# Details: protein concentration: 100 nM; construct: GST-full length
# Procedure: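 Universal 'all 10-mer' protein binding microarrays (Agilent AMADID 015681) probed with GST-tagged S. cerevisiae TFs (full-length or DBD) made by in vitro transcription/translation (PURExpress), about 100-200 nM. Bound TF was detected with fluorescent anti-GST. Each ungapped 8-mer (which stands for itself and its reverse complement) is scored by the PBM enrichment score (E-score), a modified Wilcoxon-Mann-Whitney statistic from -0.5 to +0.5, computed with the Universal PBM Analysis Suite. Scale: above 0.35 generally sequence-specific binding.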
row,Sequence,PBM E-score
1,ACCCCGGG,0.263
2,CCGCCGTA,0.075
3,CCGGTACG,-0.00725
4,CTCGGCGA,0.399
5,AGTCGGAC,0.0344
6,AAACTGTC,-0.133
7,GGGCAAGA,0.106
8,AACCAAAC,-0.103
9,ACCCGAAT,0.104
10,CGCGGGAA,0.311
11,GCCGAAGA,0.315
12,ATCCGAAG,0.302
13,CCTCGGTA,-0.0209
14,ATATTCCG,0.38
15,ATGCTGGG,-0.0916
16,CTGCCGCA,-0.117
17,AACTTACG,0.0113
18,CGTATAAA,0.311
19,GGCGATTA,0.0843
20,CCGGTCCG,0.338
21,GGAAATTA,0.201
22,CGGTACCC,-0.0697
23,AGTTCACG,-0.0529
24,CCACAAGC,-0.273
25,ACTCCGGG,0.265

row,Sequence,PBM E-score
1,CTACGCAA,-0.00413
2,CTACCGAA,0.105
3,CGAGGTTC,0.116
4,ATAGAGGG,-0.135
5,AGGACAAC,0.0373
6,CGGCTCAG,0.337
7,TCCGTAGA,0.204
8,TCCGGTAA,0.387
9,AAGATACC,0.187
10,ATACCGAC,0.0349
11,ACCGAAAT,0.218
12,TGTTTAAA,0.0737
13,CGGATACG,0.247
14,CCGACTTA,0.304
15,CACACCGG,0.0348
16,CCGGGTTC,0.356
17,CGGAGCCG,0.309
18,AAATATTA,0.206
19,ATTTTAAA,0.331
20,CCTCGAGG,-0.112
21,AATATATG,0.153
22,ACCACAAG,-0.0787
23,CCGGCGCG,0.305
24,ACGGCGAT,0.188
25,CCGGCTCA,0.362

row,Sequence,PBM E-score
1,GTATGCTA,-0.0379
2,AATGCCAT,0.055
3,AGTATCCG,0.332
4,AGGCGATG,-0.0512
5,GAGTCGTA,-0.0554
6,AATTATCG,0.305
7,AGGGATAG,-0.208
8,ATATTCCC,0.176
9,ACCCAGTG,-0.306
10,CCCGAGAC,0.0787
11,ACACTCGC,0.0547
12,ATCCGCGC,0.141
13,AAACGGAC,-0.00077
14,AATTGCGC,0.16
15,AGGCGCCG,0.207
16,ACTCTCGA,-0.0924
17,CCGGAAAC,0.396
18,ACGGATAT,0.339
19,ACACTCCA,-0.127
20,CTTCGGTA,0.235
21,GACGCATA,0.0516
22,ACCCCGGC,0.0581
23,ATCGGTCC,0.0402
24,TAGCGAGA,0.00559
25,AGGGAAGA,-0.12

row,Sequence,PBM E-score
1,GCGGACAA,0.298
2,AATTCCCG,0.272
3,CAACTTTC,0.0846
4,AGATGGGA,-0.194
5,CCGAATTA,0.231
6,AACCGGAA,0.34
7,CCCGGACC,0.149
8,ATATTTCG,0.318
9,GAGTGCAC,-0.0537
10,AGGATGAA,-0.0513
11,GCCGTAAA,0.339
12,CACGGAAC,0.349
13,GTTCGGAA,0.402
14,GGGAACAC,0.221
15,AAACCGGC,0.313
16,ATTGAGCG,-0.0456
17,ATATATCA,0.115
18,AAACCCGG,0.337
19,TTGGAAAA,0.134
20,ATCCCGGG,0.36
21,GACAAGAA,0.151
22,ATATTTAA,0.306
23,CTGCCGGA,0.349
24,ACGGATCG,0.0937
25,ACTCGGCC,0.121

row,Sequence,PBM E-score
1,CTGCATAA,0.11
2,CGGAACTC,0.202
3,ATACGCTA,0.0126
4,GAGATTCC,0.0978
5,CGGCGGTA,0.348
6,CCTACTGA,-0.151
7,AAGAGAAT,0.0316
8,ATTCCGAG,0.353
9,GACACTCA,-0.0521
10,CCGCGGGC,0.25
11,CCAGGGTA,-0.174
12,AATGTTCT,0.0086
13,ATGGCCCC,-0.162
14,GCCGGAGC,0.238
15,CTACGGAG,0.0895
16,AGGAACAC,0.161
17,CAACATCG,0.0608
18,TGCCGGAA,0.421
19,AGGCGATA,-0.12
20,CGCCATTC,0.0678
21,ACTCTTCT,-0.0645
22,AAACTCCT,-0.18
23,AGGCTAAA,-0.0661
24,CTTCCGTC,0.209
25,ACTTCCAG,-0.112

row,Sequence,PBM E-score
1,TCGGACGA,0.278
2,AACGGAAG,0.179
3,AATTTCCA,0.145
4,AAGACCAA,0.052
5,CCGGCGAA,0.35
6,ACATCCGC,0.252
7,ATTCCGCC,0.16
8,GCCCGGGA,0.282
9,GGATAAAA,0.248
10,GTGAGGGA,-0.252
11,CGATAAAG,-0.00214
12,CATCAGAG,-0.0413
13,GGTCCGTA,0.178
14,AAATGAGC,0.038
15,CGATACCA,-0.0309
16,CTACCCAC,-0.304
17,TCGTGTCA,-0.0881
18,GATAACAC,0.0102
19,CGGGAAAG,0.138
20,CCGTTCCA,0.0249
21,ATACGGAC,0.117
22,CCGGATAA,0.4
23,CCGGCCCG,0.386
24,AAGGGGTA,-0.351
25,ACCCAATA,-0.0358

row,Sequence,PBM E-score
1,AACAACCC,-0.0615
2,CGATACAC,-0.00964
3,CCCACAGA,-0.227
4,GGCGGGAA,0.0413
5,ACGGATTC,0.197
6,CCGGCCGA,0.431
7,ACGGGTTC,0.0138
8,GGCCCGGA,0.301
9,GGACCCAA,-0.081
10,GATTCGAC,-0.112
11,CGGGGAAG,0.0845
12,TCCGGGAA,0.37
13,CCCCAATA,-0.244
14,AAGCAGTA,-0.209
15,AAAGATAT,0.0801
16,CAATCCGA,0.184
17,ATTCGGAC,0.349
18,CTTTCGGC,0.201
19,TACCCGGA,0.354
20,CGTGCTGC,-0.0543
21,GTCGAGAA,-0.0535
22,CCCTACCC,-0.256
23,GCCGAGAC,0.327
24,CGCGGATA,0.317
25,AACCGAAG,0.259

row,Sequence,PBM E-score
1,ACCCAATC,-0.00791
2,CACCAACA,-0.23
3,TAATTATA,0.322
4,ATAGCCGG,0.388
5,CCTTCCGA,0.227
6,ACAGCCCA,-0.0828
7,AATACTGT,0.188
8,ATATAACC,-0.0755
9,TCCGGCAA,0.339
10,ACGGCCCA,-0.0167
11,CTCCGAAC,0.323
12,AGGCCTTC,-0.0978
13,CAATCCGC,0.095
14,GAGCCCGC,-0.212
15,AGAGACAT,-0.0279
16,ATCCATAA,0.168
17,AGGCCGGC,0.265
18,CTTACTGC,-0.0955
19,AAGAGCAA,-0.0457
20,CGAAACTA,0.0737
21,ATGCCGGC,0.399
22,AGGAATTA,0.0841
23,ACGCCGCC,-0.0562
24,CCGGACCA,0.297
25,TCTAACCA,0.0158

row,Sequence,PBM E-score
1,CCCACGAC,-0.199
2,CGCAACGA,0.0385
3,ACCCGGTA,0.183
4,ATCTTCGA,-0.0159
5,TAGCCGGA,0.401
6,CGTTCGGC,0.27
7,GGCCGGTA,0.248
8,ACAGTAGT,-0.0892
9,CGCCGACA,0.18
10,CAGGGGAA,-0.196
11,ATCGGAAG,0.211
12,ATTCCAGC,-0.0455
13,AGCCGGAC,0.339
14,ATTTCTTG,0.216
15,ACGGCTGC,0.0869
16,ACTCTGGC,-0.105
17,CATTCGGC,0.269
18,ACTGGCGG,-0.0142
19,GCAGGAAC,-0.0354
